The record followed here is PubChem BioAssay (EPA / NIEHS).

As usually defined, the AC50 is the midpoint of the concentration-response curve, whichever way the signal moves.

A short description of test [1]: Tanguay_ZF_120hpf_JAW_legacy: (Legacy) Oregon State University Tanguay Lab 120 Hour Post-fertilization zebrafish Assay for Jaw Malformation (AID 2283638).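 As to AC50: active means more embryos with jaw malformation than DMSO controls.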 The procedure, abridged: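 Dechorionated Tropical 5D wild-type zebrafish embryos, one per well, exposed statically from 6 hpf to 120 hpf at 28C in 0.64% DMSO. Jaw malformation was scored by brightfield microscopy as present or absent. It was not scored in dead embryos.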

Test [2] can be described thus: Tanguay_ZF_120hpf_OTIC_legacy: (Legacy) Oregon State University Tanguay Lab 120 Hour Post-fertilization zebrafish Assay for Otic Vesicle Malformation (AID 2283639). In a few lines: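 Tropical 5D wild-type zebrafish embryos were exposed statically in sealed, foil-covered plates at 28C until 120 hpf, with 0.64% (vol/vol) DMSO final. Otic vesicle malformation was scored present/absent by brightfield microscopy, with DMSO as baseline.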

Test [3] in a line: Tanguay_ZF_120hpf_BRAI_legacy: (Legacy) Oregon State University Tanguay Lab 120 Hour Post-fertilization zebrafish Assay for Brain Malformation (AID 2283641). The procedure, abridged: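 Tropical 5D wild-type zebrafish embryos exposed statically until 120 hpf at 28C, 0.64% DMSO final, sealed and dark. Brain malformation scored present/absent by brightfield at 120 hpf; dead embryos excluded. Trimethyltin chloride 5uM positive control.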

A short description of test [4]: Tanguay_ZF_120hpf_SOMI_legacy: (Legacy) Oregon State University Tanguay Lab 120 Hour Post-fertilization zebrafish Assay for Somite Malformation (AID 2283647). The procedure, abridged:
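Dechorionated Tropical 5D wild-type zebrafish embryos, one per well from 6 hpf, statically exposed at 28C to 120 hpf in 0.64% DMSO; somite malformation scored present/absent by brightfield; trimethyltin 5 uM positive control; dead embryos not scored.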

A short description of test [5]: Tanguay_ZF_120hpf_PFIN_legacy: (Legacy) Oregon State University Tanguay Lab 120 Hour Post-fertilization zebrafish Assay for Pectoral Fin Malformation (AID 2283648).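 Also: each larva judged yes or no for fin defect by brightfield with dead larvae skipped.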 The procedure, abridged:
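Tropical 5D wild-type embryos, dechorionated with pronase at 4 hpf, were placed singly in wells at 6 hpf and statically exposed until 120 hpf at 28C, sealed and dark, with 0.64% (vol/vol) final DMSO; pectoral fin malformation scored present/absent.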

The nature of test [6]: Tanguay_ZF_120hpf_PIG_legacy: (Legacy) Oregon State University Tanguay Lab 120 Hour Post-fertilization zebrafish Assay for Pigmentation Malformation (AID 2283650). In a few lines: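 Tropical 5D wild-type zebrafish embryos, dechorionated with pronase at 4 hpf, were exposed singly from 6 hpf to 120 hpf statically at 28C in sealed, dark plates with 0.64% DMSO; pigmentation scored present/absent by brightfield microscopy, fitted against DMSO.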

Test [7] is described as follows: Tanguay_ZF_120hpf_SWIM_legacy: (Legacy) Oregon State University Tanguay Lab 120 Hour Post-fertilization zebrafish Assay for Swim Bladder Malformation (AID 2283654).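 Also: swim bladder malformation in each larva scored yes or no under brightfield.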 The procedure, abridged: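 Dechorionated Tropical 5D wild-type embryos, placed singly from 6 hpf, were statically exposed at 28C to 120 hpf with 0.64% DMSO final; swim bladder malformation was scored present/absent by brightfield microscopy, gain of signal relative to DMSO controls.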

Test [8] is described as follows: Tanguay_ZF_120hpf_TRUN_legacy: (Legacy) Oregon State University Tanguay Lab 120 Hour Post-fertilization zebrafish Assay for Truncated Body (AID 2283655). In a few lines:
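Dechorionated Tropical 5D wild-type embryos placed singly from 6 hpf and statically exposed to 120 hpf at 28C, final DMSO 0.64%. Truncated body scored as present/absent by brightfield; not scored in dead embryos.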

A short description of test [9]: Tanguay_ZF_120hpf_CFIN_legacy: (Legacy) Oregon State University Tanguay Lab 120 Hour Post-fertilization zebrafish Assay for Caudal Fin Malformation (AID 2283649). In a few lines:
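Dechorionated Tropical 5D wild-type embryos, one per well from 6 hpf, static exposure to 120 hpf at 28C in 0.64% DMSO. Caudal fin malformation scored by brightfield as present/absent; not scored in dead embryos.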

The nature of test [10]: Tanguay_ZF_120hpf_NC_legacy: (Legacy) Oregon State University Tanguay Lab 120 Hour Post-fertilization zebrafish Assay for Notochord and Tail Malformation (AID 2283656). In a few lines: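 Dechorionated 5D zebrafish, 1/well from 6 hpf; static exposure to 120 hpf, 28C, sealed, dark; final DMSO 0.64% v/v. NC scored binary (present/absent); dead embryos not scored. Fit vs DMSO baseline, gain direction.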

A short description of test [11]: Tanguay_ZF_120hpf_PE_legacy: (Legacy) Oregon State University Tanguay Lab 120 Hour Post-fertilization zebrafish Assay for Pericardial Edema (AID 2283640).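 As to AC50: potency for increased incidence of pericardial edema versus DMSO baseline.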 The procedure, abridged: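 Tropical 5D wild-type zebrafish embryos were statically exposed until 120 hpf at 28C, with 0.64% DMSO final. Pericardial edema was scored by brightfield as present or absent; endpoints were not scored in dead embryos.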

The test system of test [12] is Thyroperoxidase (TPO), gene 54314. Briefly: CCTE_Simmons_AUR_rTPO: CCTE's Amplex UltraRed Assay for Thyroperoxidase (TPO) Inhibition, Simmons Lab (AID 2283662).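 As to AC50: potency for loss of signal meaning inhibition of peroxidase activity.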 In a few lines: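 Endpoint is decreased Amplex UltraRed fluorescence after a 30-min, 37C reaction of rat thyroid microsomes with 300 uM H2O2. Eight test concentrations (5 nM–87.5 uM final) in 0.5% DMSO, three biological replicates each.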

Read-out in test [13]: xenobiotic metabolism (CYP1A2), CYP1A2 (gene 1544)
Briefly: CLD_CYP1A2_6hr: CellzDirect (CLD) Gene Expression Assay for xenobiotic metabolism (CYP1A2) at 6 hours (AID 2283663).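 As to AC50: potency is for induction meaning a rise in mRNA above DMSO.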 The procedure, abridged:
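Primary human hepatocytes from two donor preparations, dosed daily with multiple concentrations in 0.2% DMSO and harvested at 6 h. CYP1A2 mRNA induction measured by chemiluminescent qNPA, gain of signal fitted against DMSO; cytotoxicity flagged morphologically.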

Test [14] can be described thus: CCTE_Simmons_CellTiterGLO_HEK293T: Viability Assessment in CCTE's Assays for Thyroperoxidase (TPO) Inhibition, Simmons Lab (AID 2283665).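 As to AC50: cells exposed to compound for 24 h before readout; actives reduce ATP signal below DMSO vehicle meaning cytotoxicity.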 The procedure, abridged: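 HEK293T cells in DMEM with 1% FBS were dosed with 8 concentrations (5 nM–87.5 uM final, 0.5% DMSO) for 24 hr at 37C; ATP content was read by CellTiter-Glo luminescence, loss-of-signal versus DMSO, three biological replicates.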
A general note: Cellular ATP, detected with luciferase, serves as a proxy for viable cell number.

Read-out in test [15]: solute carrier (SLC22A6), SLC22A6 (gene 9356)
Briefly: LTEA_HepaRG_SLC22A6: Life Technologies and Expression Analysis (LTEA) Assay for solute carrier (SLC22A6) using HepaRG (AID 2283653; active = hit-call score of the fitted dose curve at least 0.9, where 1 is the maximum; inactive = score below 0.9). The following applies: mRNA level, 48 h; actives raise or lower the signal. In a few lines: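 Differentiated HepaRG cells exposed 48 h in serum-free induction medium to 8 half-log concentrations, top 100 uM, in 0.5% DMSO; SLC22A6 mRNA by Fluidigm qRT-PCR normalized to ACTB, GAPDH, POLR2A, fitted bidirectionally versus DMSO.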

Read-out in test [16]: solute carrier (SLC10A1), SLC10A1 (gene 6554)
As to the kind of experiment: LTEA_HepaRG_SLC10A1: Life Technologies and Expression Analysis (LTEA) Assay for solute carrier (SLC10A1) using HepaRG (AID 2283657; active = hit-call score of the fitted dose curve at least 0.9, where 1 is the maximum; inactive = score below 0.9). The note with it: mRNA level, 48 h; actives raise or lower the signal. The procedure, abridged: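 Differentiated HepaRG cells were plated 48 h, then exposed in serum-free induction medium for 48 h to 8 concentrations (top 100 uM, half-log steps, 0.5% DMSO). SLC10A1 mRNA was quantified by qRT-PCR normalized to ACTB, GAPDH, POLR2A; bidirectional fit versus DMSO.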

Read-out in test [17]: matrix metalloproteinase-1 (MMP1), MMP1 (gene 4312)
As to the kind of experiment: LTEA_HepaRG_MMP1: Life Technologies and Expression Analysis (LTEA) Assay for matrix metalloproteinase-1 (MMP1) using HepaRG (AID 2283658; active = hit-call score of the fitted dose curve at least 0.9, where 1 is the maximum; inactive = score below 0.9). The following applies: mRNA level, 48 h; actives raise or lower the signal. The procedure, abridged:
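Differentiated human HepaRG cells, 48 h post-plating in serum-free induction medium, were exposed 48 h to eight half-log concentrations topping at 100 uM in 0.5% DMSO, duplicate. MMP1 mRNA measured by Fluidigm TaqMan qRT-PCR, normalized to ACTB, GAPDH, POLR2A; bidirectional fits versus DMSO.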

SMILES strings stand for the structures. Results filed as inconclusive are left out. Activity calls are given as the source filed them. The calls were made as follows, unless noted: active = hit-call score of the fitted dose curve at least 0.9, where 1 is the maximum; inconclusive = response in the unintended direction; inactive = score below 0.9.

Regarding `C[C@]12CC[C@@H]3c4ccc(O)cc4C[C@@H](CCCCCCCCCS(=O)CCCC(F)(F)C(F)(F)F)[C@H]3[C@@H]1CC[C@@H]2O` (stereo partly drawn), the molecule was classed as inactive in [1], in test [2], in test [3], in test [4], in test [5] and in [6]. In addition, the outcome in test [7] and in [8] was inactive.

On to `CC(=O)S[C@@H]1CC2=CC(=O)CC[C@]2(C)[C@H]2CC[C@@]3(C)[C@@H](CC[C@@]34CCC(=O)O4)[C@H]12`, for which the molecule was classed as inactive in [1], in test [2], in [5], in test [9], in test [6] and in test [7]. Moreover, the outcome in test [8] and in test [10] was inactive.

As to `CCCOC(=O)c1ccc(C(=O)OCCC)nc1`, the molecule was classed as inactive in [1], in [2], in test [11], in [5], in test [6] and in test [10]. Besides, the call in [12], in test [13] and in test [14] was inactive. Besides, the AC50 in test [7] was 1.97 µM (active).

For the molecule `CCCCC(CC)COC(=O)c1ccccc1C(=O)O` (stereo not drawn), the molecule was called inactive in test [1], in test [11], in [3], in test [6], in [7] and in test [8]. The molecule was called inactive in test [10] and in test [13].

Take `COC(=O)c1ccccc1S(=O)(=O)NC(=O)Nc1nc(OC(F)F)cc(OC(F)F)n1`: in [13], the molecule was classed as inactive.

Regarding `C=CCOC(Cn1ccnc1)c1ccc(Cl)cc1Cl` (stereo not drawn), the AC50 in test [1] is 3.98 µM (active). The result in test [11], in test [5], in [9], in [8] and in [10] was inactive.

Turning to `CCOC(=O)c1ccc(O)cc1`, the molecule was classed as inactive in test [1], in [11], in test [3], in test [5], in [9] and in test [6]. Further, the outcome in test [7], in test [8] and in test [10] was inactive.

As to `CCCN(CCC)C(=O)SCC`, the result in test [1], in test [11], in test [3], in test [4], in [5] and in test [9] was inactive. The molecule was classed as inactive in test [6], in test [7], in test [8], in [10] and in test [13].

For `CCOC(=O)COc1cc(-n2ncc(C(F)(F)F)c(C)c2=O)c(F)cc1Cl`, the outcome in test [2], in test [11], in [4], in test [5], in [9] and in [6] was inactive. Also, the molecule was classed as inactive in test [7], in [8], in test [10] and in test [13].

For the molecule `COC(=O)c1c(Cl)nn(C)c1S(=O)(=O)NC(=O)Nc1nc(OC)cc(OC)n1`, the AC50 in test [13] is 2.54 µM (active).

For `COC(=O)c1cccc(C)c1S(=O)(=O)NC(=O)Nc1nc(OCC(F)(F)F)nc(N(C)C)n1`, the AC50 in test [13] was 5.98 µM (active).

For the molecule `c1ccc(Nc2ccccc2)cc1`, the AC50 in test [1] was 20.7 µM (active); in [11], 36.1 µM (active); in test [3], 10.2 µM (active); in [14], 89.8 µM (active). For the same molecule, the outcome in test [4], in test [5], in [9], in test [6], in test [7] and in test [10] was inactive. Moreover, in test [13], the molecule was called inactive.

As for `CC(C)(C)[C@@H](O)[C@@H](Cc1ccc(Cl)cc1)n1cncn1`, the molecule was classed as inactive in test [1], in [3], in test [4], in test [5], in test [9] and in [6]. For the same molecule, the result in test [7], in [8], in [10] and in test [13] was inactive. Further, the AC50 in test [11] is 45.9 µM (active).

With `Oc1ccc(C(c2ccc(O)cc2)C(Cl)(Cl)Cl)cc1`, the AC50 in test [1] is 117 µM (active); in [4], 86.3 µM (active); in [6], 202 µM (active); in [7], 202 µM (active); in test [8], 69.5 µM (active); in test [12] it was 4.87 µM (active). The AC50 in test [13] is 0.266 µM (active); in test [14], 28.8 µM (active). Further, the molecule was classed as inactive in test [11], in test [3], in test [5], in test [9] and in test [10].

For `c1ccc2[nH]c(-c3cscn3)nc2c1`, the call in test [1], in [2], in test [3], in test [5], in test [6] and in [7] was inactive. The molecule was called inactive in test [8] and in [10]. In test [13], the AC50 is 5.82 µM (active).

In the case of `CCCCCCC(C)OC(=O)COc1nc(F)c(Cl)c(N)c1Cl` (stereo not drawn), the molecule was called inactive in test [2], in test [11], in test [3], in [4], in test [5] and in [15]. The outcome in test [7], in test [10], in test [16], in [17] and in [13] was inactive.
